Assay outcomes as filed in PubChem.
An excerpt weighted towards active compounds, which were near 4.3% of everything screened.
HIF-2a block: blocks HIF-2a reporter activity; actives 0.72% (n = 360,000); 786-0 RCC cells HIF-2a reporter, luciferase luminescence, overnight; inhibition, % at 18.8 µM;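 active = inhibition of the luminescence signal of 40% or more relative to plate controls, in a single-dose primary screen at 18.75 µM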
Peg3 promoter: reduces Peg3 promoter-driven luciferase expression in HeLa. HeLa PEG-Prom luciferase reporter, luminescence, overnight. inhibition, % at 20 µM. actives 1.7% (n = 360,000);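 active = inhibition of at least 50% at 20 µM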
CHOP inhibitor: blocks CHOP induction under ER stress. actives 3.8% (n = 220,000). inhibition, % at 10 µM. CHO-K1 CHOP-promoter luciferase, tunicamycin-induced, 15-18 h;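 active = compounds that reduced the stress-induced luciferase reporter signal by more than about 70% of percent inhibition, limit read from the data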;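 also: 0% = tunicamycin plus vehicle and 100% = wells without tunicamycin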
KKLEB tox: counter-screen for CF NF-kB inhibitors: cytotoxicity. activity change (cytotoxicity), % at 5 µM. actives 0.36% (n = 360,000). KKLEB CF airway cells viability, ATPlite luminescence, overnight; hits give low values; cells stimulated with P. aeruginosa culture filtrate. AID 602141;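 active = corrected activity change at or below -50% at 5 µM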
TRPM1 prom inh: MITF TRPM1 promoter inhibition in SK-MEL-5 cells | inhibition, % at 12.5 µM | actives 0.83% (n = 330,000) | AID 488899 | SK-MEL-5 TRPM1 promoter luciferase, 24 h;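 active = mean inhibition across replicates of 60% or more, whatever share of single replicates reaches that level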
CF NFkB inh: cystic fibrosis NF-kB activation inhibition | KKLEB NF-kB-GFP reporter, PAF-induced, GFP fluorescence overnight | inhibition, % at 5 µM | actives 0.86% (n = 360,000);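 active = at least 50% inhibition at 5 µM, scaled per plate between neutral and stimulator controls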;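 also: PAF is a Pseudomonas aeruginosa culture filtrate used as stimulus; plate controls were PAF-stimulated DMSO wells for no effect and unstimulated DMSO wells for full effect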
* = called active by the depositor; . = no result shown.

SMILES	HIF-2a block	Peg3 promoter	CHOP inhibitor	KKLEB tox	TRPM1 prom inh	CF NFkB inh
O=C1C2C3C=CC(C4CC34)C2C(=O)N1Cc1ccccc1 (stereo unspecified)	4.5	6.4	-4.5	0.0	2.4	11.0
CC(=O)NCCNC(=O)c1ccc(CSc2nc3ccccc3s2)cc1	14.3	19.8	.	-3.5	12.0	-6.4
CCCCC[n+]1ccn(C2=C([O-])c3ccccc3C(=O)/C2=N\S(=O)(=O)c2ccc(Br)cc2)c1	11.9	15.4	-27.6	7.2	85.0*	30.4
CCN(CC)C(=O)[C@H]1C[C@H](CC(=O)NCc2cccc(C(F)(F)F)c2)C(=O)N2CCc3c([nH]c4cc(-c5ccco5)ccc34)[C@]12C	-27.0	85.4*	.	4.8	29.8	36.4
CCOC(=O)c1c(-c2cccs2)csc1NC(=O)CN1CC(C)OC(C)C1 (stereo unspecified)	33.9	22.6	84.5*	-20.4	-7.9	26.7
O=C(/C=C/c1ccncc1)c1ccc2c(c1)OCCO2	3.1	105.0*	-105.0	-15.7	-2.0	10.2
CCCCn1c(-c2csc3c2CCC(C)C3)n[nH]c1=S (stereo unspecified)	12.7	-10.1	83.9*	-0.5	12.0	-10.2
COCc1cc(C)nc(OCC(=O)N/N=C/c2ccco2)c1C#N	4.5	5.5	21.8	2.2	3.2	-11.9
Fc1ccc(NC(=S)N/N=C/c2cccc(Br)c2)c(F)c1	-57.6	-23.0	95.2*	-7.2	-10.0	11.8
Cc1ccccc1OCCCN1C(=O)C(=O)c2cccc(C)c21	-67.6	-10.5	107.3*	-0.7	-14.8	0.9
COC(=O)c1cc(S(=O)(=O)N2CCN(c3ccc(OC)cc3)CC2)cn1C	14.8	-1.7	.	4.2	3.3	-15.8
CC(C)(C)c1ccc(/C=N/N2C(=O)CSC2=S)cc1	57.0*	17.0	.	-1.6	10.3	-8.7
Cc1cc(NC(=O)c2cccc(Br)c2)n[nH]1	-229.5	70.2*	.	-0.2	-53.1	5.0
CC(C)N(CCn1c(SCC(=O)Nc2cccnc2Cl)nc2ccccc2c1=O)C(C)C	3.4	-3.4	.	-5.5	-3.3	6.1
CC(C)C[C@@H](CNCC(=O)[C@H](CC(C)C)NC(=O)c1[nH]cnc1C(=O)N[C@H](CN)CC(C)C)NC(=O)c1nc[nH]c1C(=O)N[C@@H](Cc1ccccc1)C(=O)O	10.9	-6.6	.	13.1	2.6	-7.2
Cc1c(Cl)cccc1NC(=S)NCCC(c1ccccc1)c1ccccc1	26.9	30.8	1.4	-2.9	7.0	7.6
COc1ccc(CC(=O)Nc2nc(-c3cccc([N+](=O)[O-])c3)cs2)cc1	-33.3	-13.3	80.4*	-14.0	-5.6	-5.0
CCOc1cc(CNCc2cccnc2)ccc1OCC(=O)NC(C)(C)C	11.3	21.6	15.4	-4.9	-5.7	12.8
CC(C)C(=O)Nc1cccc(COc2ccc(CN(CCc3ccccc3)C(=O)OC(C)(C)C)cc2)c1	13.1	-10.9	.	10.2	2.0	-9.8
CCOC(=O)c1cc2sccc2n1CC(=O)N1c2ccccc2CC1C (stereo unspecified)	13.7	72.0*	58.0	5.5	63.1*	2.1
COc1cc(/C=C2\C(=O)ON=C2c2ccccc2)cc(Br)c1O	51.3*	51.3*	.	8.2	25.0	40.8
O=C(Nc1ccc(Cl)cc1)C1Cc2c(-c3cccc(F)c3)ccnc2O1 (stereo unspecified)	9.6	9.2	.	-3.5	.	-44.9
c1cn2c(NC3CCCCC3)c(-c3ccc(SC4CCCCC4)cc3)nc2cn1	-98.2	-50.5	.	8.3	-18.4	4.0
CCc1ccc2oc(-c3cc(N)ccc3O)nc2c1	22.2	19.0	77.5*	-18.5	-21.0	-21.7
Cc1ccc2nc(N3CCN(Cc4nnnn4Cc4ccccc4)CC3)c(C#N)cc2c1	-36.5	3.3	91.6*	15.6	12.0	-2.5
SMILES	HIF-2a block	Peg3 promoter	CHOP inhibitor	KKLEB tox	TRPM1 prom inh	CF NFkB inh
Cc1ccc(CN2CCNC(=O)C2CC(=O)NCCCn2nnc3ccccc32)cc1 (stereo unspecified)	15.3	5.1	.	16.5	.	10.4
Cc1ccc(C)n1-n1cnc2sc(-c3ccccc3)cc2c1=O	-130.8	-56.4	78.5*	0.2	-17.7	-14.7
Cn1c(/C(C#N)=C(\O)COc2ccc3ccccc3c2)nc2ccccc21	19.1	-5.2	93.4*	-25.6	10.3	12.0
Cc1cccnc1CCNC(=O)c1ccc(OC2CCN(Cc3ccccn3)CC2)cc1	18.8	72.3*	.	-1.2	18.2	-36.3
COc1cc(Cl)ccc1NC(=S)N(CCN(C)C)C(C)c1ccncc1 (stereo unspecified)	17.4	13.6	-3.8	-2.8	11.5	15.7
NNC(=O)c1cc(-c2cccs2)nc2ccccc12	7.7	-2.1	17.0	-9.9	0.0	-15.0
Cc1ccc(N2C(N)=C(C#N)C(c3cccnc3)C3=C2CC(C)(C)CC3=O)cc1 (stereo unspecified)	0.2	17.3	5.3	2.4	8.0	-0.2
CC(C)C(NC(=O)C(c1ccccc1)c1ccccc1)c1nc2ccccc2[nH]1 (stereo unspecified)	-12.3	-5.8	77.5*	9.7	31.4	-1.7
O=C1C(Cl)=C(N2CCCCC2)C(=O)N1Cc1ccccc1	4.9	4.7	95.7*	11.0	9.9	-13.6
COc1ccc(OC)c(NC(=O)c2ccc3c(=O)n(CCc4ccccc4)c(=S)[nH]c3c2)c1	3.0	13.4	100.4*	-39.1	29.8	42.1
CC1CCN(CCC(=O)NN)CC1	19.9	1.8	-3.7	-15.8	-2.0	27.2
CC1CCN(c2ccc3nnc(CCC(=O)N4CCN(c5ccc(F)cc5)CC4)n3n2)CC1	7.0	10.1	.	13.3	19.1	7.2
CCc1ccccc1N(C)C(=O)CCc1nc(-c2ccc(C)cc2)no1	14.1	23.2	77.4*	-0.2	0.4	4.2
OCCNC(=S)c1ccccc1	18.0	10.6	3.1	2.3	6.5	-3.3
CC1CCN(S(=O)(=O)c2csc(C(=O)Nc3ccccc3)c2)CC1	5.5	2.5	76.6*	4.1	9.6	6.3
CCCC(=O)Nc1ccc2c(c1)C(=O)N(C)C[C@@H](OC)[C@H](C)CN(Cc1ccc(-c3ccccn3)cc1)[C@@H](C)CO2	-15.8	.	.	.	.	.
COC(=O)c1c(C)n(-c2ccccc2)c2ccc(O)cc12	9.4	22.4	39.4	7.3	6.2	26.2
Cc1ccc(NC(=O)CSc2ncnc3ccccc23)cc1S(=O)(=O)N1CCCCCC1	26.9	5.8	70.1*	-9.5	-1.4	45.1
Cc1cccc(OCCN2C(=O)C(=O)c3cc(C)ccc32)c1	-78.7	-75.6	-31.8	-14.1	10.7	53.5*
CC(C)(C)c1ccc(C(=O)NCCCNC(=O)c2ccco2)cc1	-19.6	7.0	.	-4.4	-6.3	10.2
COc1cccc(OCC(O)CN2CCC(CN3C(=O)c4cccc5cccc(c45)C3=O)CC2)c1 (stereo unspecified)	15.3	19.2	45.4	-3.5	1.1	6.6
CC(=O)c1cc(-c2ccccc2)n(CC(=O)Nc2cc(C)cc(C)c2)c1C	15.5	22.2	94.3*	-1.6	8.0	11.6
